Assay outcomes (PubChem BioAssay)
Shh pathway inh – Sonic Hedgehog pathway inhibition. Shh-LIGHT2 Gli-luciferase reporter, 30 h. inhibition, % (concentration not given with the values). actives 2.1% (n = 22,000). AID 2313;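 active = mean inhibition across valid replicates above about 65%, limit read from the data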;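 note: pathway switched on by Shh-conditioned medium diluted 1 in 25 in low serum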
PD-1 reversal – activators reversing PD-1 mediated T-cell inhibition; primary human CD4 T cells, PD-L1 beads, CellTiter-Glo 96 h; activation, % (test concentration not listed); 29,000 tested, under 10 active; AID 2316; call rule not given here
NOMO-1 viab – STK33 inhibitor candidate reducing NOMO-1 cell viability; NOMO-1 AML viability, CellTiter-Glo luminescence, 72 h; inhibition, % (test concentration not listed); actives 7.5% (n = 37,000); AID 2330; in the data active = inhibition above about 80%
Of the large screens only hits and unclear results are named; the others gave an inactive call. Only some compounds are listed: those with a hit (about 7.7% of all), similar ones and a draw of the others.

O=C(O)C1C2CCC(O2)C1C(=O)NCCc1ccccc1 (stereo not drawn)	none (no result: Shh pathway inh)
CCOc1ccc(CN(CCc2ccc3c(c2)OCO3)Cc2ccccc2)cc1	none (no result: Shh pathway inh)
COCc1cc(OC(=O)N(C)C)nc2c1c(C)nn2C	none (no result: Shh pathway inh)
Oc1ccc2c3c1OC1[C@@H](O)CC[C@@]4(O)[C@@H](C2)N(CC2CCC2)CC[C@]314 (stereo partly drawn)	none (no result: PD-1 reversal)
CCCCCc1cc(OC)c(CC=C(C)C)c(O)c1C(=O)O	none (no result: PD-1 reversal, NOMO-1 viab)
c1ccc(CSc2nnc(-c3ccccc3)o2)cc1	none
CN1Cc2c(ccc3c2OCO3)[C@@H]2[C@H]1c1cc3c(cc1C[C@@H]2O)OCO3	NOMO-1 viab 138
CCC(C)[C@H]1C(=O)O[C@H](C(C)C)C(=O)N(C)[C@@H](C(C)CC)C(=O)O[C@H](C(C)C)C(=O)N(C)[C@@H](C(C)CC)C(=O)O[C@H](C(C)C)C(=O)N1C (stereo partly drawn)	Shh pathway inh 104, NOMO-1 viab 119
Cc1cc(C)cc(C(=O)OC2CC3CCC(C2)N3C)c1 (stereo not drawn)	none
C[C@H]1CC[C@@H]2[C@@H](C)[C@H]3[C@H](C[C@H]4[C@@H]5CC=C6C[C@@H](O[C@@H]7O[C@H](CO)[C@H](O)[C@H](O[C@@H]8O[C@H](CO)[C@@H](O)[C@H](O)[C@H]8O)[C@H]7O[C@@H]7O[C@@H](C)[C@H](O)[C@@H](O)[C@H]7O)CC[C@]6(C)[C@H]5CC[C@]34C)N2C1	none
O=C1CSC(c2ccccc2Cl)c2cc(Cl)ccc2N1 (stereo not drawn)	none
CCN(CC)P1(=O)OC(C)(C)CC1(C)O (stereo not drawn)	none
C[C@@H]1C(=O)O[C@H]2[C@H]1CC[C@@]1(C)C=CC(=O)[C@@]3(C)O[C@@]213	NOMO-1 viab 88
COc1cc([C@@H]2c3cc4c(cc3[C@H](OC(C)=O)[C@H]3COC(=O)[C@@H]23)OCO4)cc(OC)c1OC	NOMO-1 viab 108 (no result: PD-1 reversal)
CC[C@@H](C)C(=O)O[C@H]1[C@H](O)[C@H]2[C@@H](CN3C[C@@H](C)CC[C@H]3[C@@]2(C)O)C2C[C@]34O[C@@]5(O)[C@@H](OC(=O)[C@](C)(O)CC)CC[C@@]3(C)[C@@H]5[C@@H](OC(C)=O)[C@@H](OC(C)=O)[C@H]4[C@@]21O (stereo partly drawn)	none
CO/C1=C/C(C)=C/[C@@H](C)[C@@H](O)[C@@H](C)C/C(C)=C/C=C\[C@H](OC)[C@@H]([C@@H](C)[C@@H](O)[C@H](C)[C@@]2(O)C[C@@H](O)[C@H](C)[C@@H](C(C)C)O2)OC1=O	Shh pathway inh 97, NOMO-1 viab 142
CCC12CCCN3CCC4(c5ccc(OC)c(O)c5N(C(C)=O)C4CC1)C32 (stereo not drawn)	none
COc1ccc2c(c1OC)C(=O)O[C@H]2[C@H]1c2cc3c(cc2CCN1C)OCO3	none (no result: PD-1 reversal)
NC1C[C@H]1c1ccccc1 (stereo partly drawn)	none (no result: PD-1 reversal)
CC1OC(n2cnc3c(N)ncnc32)C[C@H]1O (stereo partly drawn)	none
C=CC/C=C\C/C=C\CCCCCCCc1cc(O)cc(O)c1	NOMO-1 viab 109
N[C@H](CO)Cc1ccccc1	none (no result: PD-1 reversal)
C/C=C(\C)[C@H](O)[C@H](C)/C=C(C)/C=C/C/C(C)=C/Cc1[nH]c(OC)c(OC)c(=O)c1C	NOMO-1 viab 99
CN1CCC2=C[C@H](O)[C@H]3OC(=O)c4cc5c(cc4[C@H]3[C@@H]21)OCO5	none (no result: PD-1 reversal)
CCOC(=O)c1c(C)n(C(C)C)c2ccc(OC(=O)c3ccccc3)cc12	none
COCc1cc(OC(=O)N(C)C)nc2c1c(-c1cccs1)nn2C	none
C[C@H]1CC[C@@H]2[C@@H](C)[C@H]3[C@H](C[C@H]4[C@@H]5CC=C6CC(O[C@@H]7O[C@H](CO)[C@@H](O)[C@H](O[C@@H]8O[C@H](CO)[C@@H](O)[C@H](O)[C@H]8O)[C@@H]7O[C@@H]7O[C@@H](C)[C@H](O)[C@@H](O)[C@H]7O)CC[C@]6(C)[C@H]5CC[C@]34C)N2C1 (stereo partly drawn)	NOMO-1 viab 110
CC(C)[C@]12O[C@H]1[C@@H]1O[C@]13[C@]1(O[C@H]1C[C@H]1C4=C(CC[C@@]13C)C(=O)OC4)[C@@H]2O	NOMO-1 viab 114 (no result: PD-1 reversal)
O=C(CCl)c1cc(Br)c(Br)s1	NOMO-1 viab 99
CC(=O)c1cccc(NC(=O)CSC2c3ccccc3-c3ccccc32)c1	none (no result: Shh pathway inh)
CCCN1CCc2cccc3c2[C@H]1Cc1ccc(O)c(O)c1-3	NOMO-1 viab 113 (no result: PD-1 reversal)
COc1cc(C2c3cc4c(cc3CC3COC(=O)C32)OCO4)cc(OC)c1OC (stereo not drawn)	Shh pathway inh 80, NOMO-1 viab 118
CC(C(=O)Nc1ccc(Cl)cc1C(=O)c1ccccc1)N1C(=O)C2C3C=CC(C3)C2C1=O (stereo not drawn)	none (no result: Shh pathway inh)
CCOC(=O)c1cc(C(C)(C)C)nc(OC(=O)N(C)C)c1C#N	NOMO-1 viab 101
C=C(C)[C@@H]1[C@H]2OC(=O)[C@@H]1[C@]1(O)C[C@H]3O[C@]34C(=O)O[C@H]2[C@]14C	none (no result: PD-1 reversal)
c1cncc(C2N=C(c3cnccn3)NN2)c1 (stereo not drawn)	none
CCCSP(=O)(OCC)SCCC	none (no result: PD-1 reversal)
CCC(O)CC1CCCC(CC(O)c2ccccc2)N1C (stereo not drawn)	none
COc1cc([C@@H]2c3cc4c(cc3[C@@H](O)C3COC(=O)C32)OCO4)cc(OC)c1O (stereo partly drawn)	Shh pathway inh 90, NOMO-1 viab 102 (no result: PD-1 reversal)
Oc1cccc2cccnc12	NOMO-1 viab 111 (no result: PD-1 reversal)
COC(=O)CC1(CC(=O)OC)C(=O)N(C)C(=O)N(C)C1=O	none (no result: Shh pathway inh)
COc1cc2c3c(c1OC)-c1c(ccc(O)c1O)CC3N(C)CC2 (stereo not drawn)	none
COC(=O)C12CC3CC(C(C)O)C1N(CCc1c2[nH]c2ccc(OC)cc12)C3 (stereo not drawn)	none
C[C@@H]1CCC/C=C/[C@H]2C[C@@H](O)C[C@@H]2[C@@H](O)/C=C\C(=O)O1	Shh pathway inh 101, NOMO-1 viab 108
Cc1ccc(-n2c(CNCc3cccnc3)nc3ccccc3c2=O)cc1	none (no result: Shh pathway inh)
CCN1C[C@]2(C)CC[C@H](OC)[C@@]34C1[C@@]1(OCO[C@@]15C[C@H](OC)[C@H]1C[C@]3(O)[C@@H]5[C@H]1OC)[C@@H](OC(C)=O)[C@H]24	none (no result: PD-1 reversal)
